In PubChem BioAssay one finds composite z-score and z-score data, which are given here for eight molecules.

Active and inactive are the calls of the source. Unless noted, how the calls were made is not given here.

Assay [1] deals with Wnt5a (protein binding on small-molecule microarray). Briefly: small molecules binding Wnt5a protein – biophysical, small-molecule microarray, 635/667 nm fluorescence, primary screen (AID 1142).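 Further: fluorescence read at 667 nm with signal to noise per printed feature.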 Particulars: 635 nm fluorescence, higher = more signal.
Assay [2] in a line: ATP-based viability of Huh7 replicon cells – cell-based, CellTiter-Glo luminescence, basal, 48 h, cytotoxicity control for HCV replication inhibitor project, primary screen (AID 1143).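 Further: Huh7 hepatoma cells carrying a hepatitis C replication reporter with no stimulus; test concentration not given here.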 The conditions noted are these: higher = more signal, called active from +8 up or from −8 down.
A short description of assay [3]: Pseudomonas biofilm growth suppression – PAO1 strain, BacTiter-Glo luminescence, LB-PBS, primary screen (AID 1144). Particulars: P. aeruginosa PAO1 biofilm, 12 h, higher = more signal.
Assay [4] is described as follows: basal CRE-LacZ reporter activity in PC12 – cell-based, unstimulated, primary screen (AID 1145). Particulars: no forskolin, luminescence, 4.5 h, higher = more signal, called active from +8 up or from −8 down.
Assay [5] in a line: forskolin-driven CRE-LacZ activity in PC12 – cell-based, CRE-LacZ reporter, forskolin-stimulated, primary screen (AID 1146).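 Further: PC12 cells with 6xCRE LacZ reporter stimulated by forskolin 10 µM; beta-galactosidase reporter signal reflecting CREB driven transcription.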 Particulars: luminescence, 4.5 h, higher = more signal, called active from +8 up or from −8 down.
Assay [6] addresses Streptavidin (Streptomyces avidinii) (UniProt P22629). Briefly: compounds binding control protein streptavidin – biophysical, small-molecule microarray, 635/667 nm fluorescence, artefact control for SMM compound annotation, primary screen (AID 1147).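 Further: signal reflects streptavidin binding to arrayed compounds as a control protein.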 Particulars: higher = more signal.
Assay [7] is described as follows: probe aInhba binding on compound microarray – biochemical, small-molecule microarray, 635/667 nm fluorescence, primary screen (AID 1148).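 Further: score merges 667nm spot fluorescence with signal-to-noise for antibody binding to printed compounds.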 The conditions noted are these: higher = more signal.
The target of assay [8] is Torsin-1A (Homo sapiens) (UniProt O14656). Briefly: TOR1A wild-type binding on microarray – cell lysate, small-molecule microarray, lysate, 635/667 nm, primary screen (AID 1149). Particulars: COS7 hTOR1A-WT lysate, 635 nm fluorescence, higher = more signal.
Chain of Torsin-1A (Homo sapiens) (O14656 whole entry, looked up): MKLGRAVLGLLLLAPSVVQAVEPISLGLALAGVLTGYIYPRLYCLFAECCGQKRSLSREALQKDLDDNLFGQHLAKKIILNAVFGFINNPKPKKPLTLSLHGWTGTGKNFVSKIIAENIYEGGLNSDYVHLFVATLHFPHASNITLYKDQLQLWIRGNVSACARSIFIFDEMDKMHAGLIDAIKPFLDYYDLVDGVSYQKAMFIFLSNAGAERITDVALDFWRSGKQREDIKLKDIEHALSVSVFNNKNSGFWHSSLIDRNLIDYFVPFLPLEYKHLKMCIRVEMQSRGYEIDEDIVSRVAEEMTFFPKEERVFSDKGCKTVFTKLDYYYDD
For assay [9] the target is unchanged. The assay is described as follows: torsin A mutant lysate binding on microarrays – cell lysate, small-molecule microarray, COS7 lysate, 635/667 nm fluorescence, primary screen (AID 1150).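 Further: score pools 667 nm emission and signal to noise measuring lysate protein binding.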 Particulars: COS7 hTOR1A mutant lysate, 635 nm fluorescence, higher = more signal.
In assay [10] the test system is Sonic hedgehog protein (Shh). Briefly: Sonic hedgehog microarray binding compounds – biochemical, small-molecule microarray, 635/667 nm fluorescence, primary screen (AID 1151).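 Further: Shh protein binding to compounds spotted on small-molecule microarray slides; score combines spot fluorescence intensity with signal-to-noise across triplicate slides.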 Particulars: 635 nm fluorescence, higher = more signal.
The nature of assay [11]: optical density shifts of acrAB sulA E. coli – strain DRC41, OD650, 48 h, E. coli filamentation inducer project, primary screen (AID 1152).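 Further: E. coli MC1000 strain DRC41 lacking acrAB efflux pump and sulA.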 The conditions noted are these: higher = more signal, called active from +8 up or from −8 down.
Assay [12] is described as follows: probe aLefty1 binding on compound microarray – biochemical, small-molecule microarray, 635/667 nm fluorescence, primary screen (AID 1153).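 Further: score merges spot fluorescence with signal-to-noise ratio from the scanned slide images.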 Particulars: higher = more signal.
A short description of assay [13]: plasmodial surface anion channel blockers, osmotic lysis – cell-based, P. falciparum Indochina, OD700, 1 h, primary screen (AID 1154). Particulars: P. falciparum Indochina infected RBC osmotic lysis, higher = more signal, called active from +8 up or from −8 down.
Assay [14] is described as follows: plasmodial surface anion channel blockers, osmotic lysis – cell-based, P. falciparum Indochina, OD700, 2 h, primary screen (AID 1155).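 Further: lysis reports solute entry through the parasite surface anion channel PSAC.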 The conditions noted are these: P. falciparum Indochina infected erythrocytes, higher = more signal, called active from +8 up or from −8 down.
A short description of assay [15]: changes in parasitized red cell lysis, either direction – P. falciparum Indochina, OD700, 3 h, PSAC antagonist project, primary screen (AID 1156). The conditions noted are these: P. falciparum-infected erythrocytes, osmotic lysis, higher = more signal, called active from +8 up or from −8 down.
Assay [16] in a line: plasmodial surface anion channel blockers, osmotic lysis – cell-based, P. falciparum Indochina, OD700, 18 h, primary screen (AID 1157). Particulars: P. falciparum Indochina infected erythrocytes, osmotic lysis OD700, 18 h; higher = more signal, called active from +8 up or from −8 down.
Assay [17] in a line: S6 kinase pathway phospho-S6 level changes – cell-based, A549, cytoblot, luminescence, serum-stimulated, primary screen (AID 1158).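 Further: serum-stimulated A549 lung adenocarcinoma cells; signal is phosphorylated S6 detected by cytoblot immunostaining with HRP secondary.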 Particulars: 5 h, higher = more signal.
The target of assay [18] is NADPH oxidase 2 (Homo sapiens) (UniProt P04839). Briefly: compounds shifting NOX2 Amplex Red fluorescence – cell-based, HEK293-NOX2, PMA-stimulated, NOX inhibitor project, primary screen (AID 1159). Further: test concentration not given here. Particulars: 45 min, higher = more signal, called active from +8 up or from −8 down.
Chain of NADPH oxidase 2 (Homo sapiens) (P04839 whole entry, looked up): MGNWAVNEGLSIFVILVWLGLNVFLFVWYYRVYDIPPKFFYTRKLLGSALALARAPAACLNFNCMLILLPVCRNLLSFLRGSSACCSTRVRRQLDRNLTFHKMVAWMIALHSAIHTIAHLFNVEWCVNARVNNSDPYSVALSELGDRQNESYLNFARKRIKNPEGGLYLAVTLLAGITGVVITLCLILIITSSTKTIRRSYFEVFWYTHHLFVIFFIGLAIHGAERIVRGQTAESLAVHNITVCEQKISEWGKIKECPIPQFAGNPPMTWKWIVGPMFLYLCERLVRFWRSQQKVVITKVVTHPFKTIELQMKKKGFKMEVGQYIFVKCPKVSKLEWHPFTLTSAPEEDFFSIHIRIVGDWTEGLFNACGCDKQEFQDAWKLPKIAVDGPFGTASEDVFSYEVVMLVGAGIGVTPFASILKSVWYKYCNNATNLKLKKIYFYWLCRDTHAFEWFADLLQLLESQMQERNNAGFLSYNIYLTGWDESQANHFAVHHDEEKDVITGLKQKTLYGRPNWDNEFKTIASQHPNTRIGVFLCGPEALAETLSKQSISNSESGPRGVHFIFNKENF
In assay [19] the target is NADPH oxidase 4 (Homo sapiens) (UniProt Q9NPH5). The assay is described as follows: compounds shifting NOX4 Amplex Red fluorescence – cell-based, HEK293-NOX4, tetracycline-induced, NOX inhibitor project, primary screen (AID 1160). Particulars: HEK293-NOX4, Amplex Red H2O2 fluorescence, 45 min; higher = more signal, called active from +8 up or from −8 down.
Chain of NADPH oxidase 4 (Homo sapiens) (Q9NPH5 whole entry, looked up): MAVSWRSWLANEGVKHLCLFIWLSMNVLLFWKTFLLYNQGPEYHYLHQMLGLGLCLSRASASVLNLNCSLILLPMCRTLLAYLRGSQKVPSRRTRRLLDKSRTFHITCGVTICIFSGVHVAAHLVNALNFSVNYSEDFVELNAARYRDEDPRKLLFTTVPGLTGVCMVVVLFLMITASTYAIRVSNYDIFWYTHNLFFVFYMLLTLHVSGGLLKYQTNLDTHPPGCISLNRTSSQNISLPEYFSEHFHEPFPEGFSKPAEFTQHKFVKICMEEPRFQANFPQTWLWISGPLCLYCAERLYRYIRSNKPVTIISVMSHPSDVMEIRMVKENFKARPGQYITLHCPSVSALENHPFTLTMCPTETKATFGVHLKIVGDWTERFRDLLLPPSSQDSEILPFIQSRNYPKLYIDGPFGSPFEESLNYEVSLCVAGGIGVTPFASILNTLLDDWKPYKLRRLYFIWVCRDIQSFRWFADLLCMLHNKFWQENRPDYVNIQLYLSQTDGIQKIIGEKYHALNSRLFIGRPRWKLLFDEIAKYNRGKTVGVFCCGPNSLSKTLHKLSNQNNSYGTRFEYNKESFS
In assay [20] the target is NADPH oxidase 5 (Homo sapiens) (UniProt Q96PH1). Briefly: compounds shifting NOX5 Amplex Red fluorescence – cell-based, HEK293-NOX5, NOX inhibitor project, primary screen (AID 1161). Particulars: HEK293-NOX5, ionomycin, 45 min, higher = more signal.
Chain of NADPH oxidase 5 (Homo sapiens) (Q96PH1 whole entry, looked up): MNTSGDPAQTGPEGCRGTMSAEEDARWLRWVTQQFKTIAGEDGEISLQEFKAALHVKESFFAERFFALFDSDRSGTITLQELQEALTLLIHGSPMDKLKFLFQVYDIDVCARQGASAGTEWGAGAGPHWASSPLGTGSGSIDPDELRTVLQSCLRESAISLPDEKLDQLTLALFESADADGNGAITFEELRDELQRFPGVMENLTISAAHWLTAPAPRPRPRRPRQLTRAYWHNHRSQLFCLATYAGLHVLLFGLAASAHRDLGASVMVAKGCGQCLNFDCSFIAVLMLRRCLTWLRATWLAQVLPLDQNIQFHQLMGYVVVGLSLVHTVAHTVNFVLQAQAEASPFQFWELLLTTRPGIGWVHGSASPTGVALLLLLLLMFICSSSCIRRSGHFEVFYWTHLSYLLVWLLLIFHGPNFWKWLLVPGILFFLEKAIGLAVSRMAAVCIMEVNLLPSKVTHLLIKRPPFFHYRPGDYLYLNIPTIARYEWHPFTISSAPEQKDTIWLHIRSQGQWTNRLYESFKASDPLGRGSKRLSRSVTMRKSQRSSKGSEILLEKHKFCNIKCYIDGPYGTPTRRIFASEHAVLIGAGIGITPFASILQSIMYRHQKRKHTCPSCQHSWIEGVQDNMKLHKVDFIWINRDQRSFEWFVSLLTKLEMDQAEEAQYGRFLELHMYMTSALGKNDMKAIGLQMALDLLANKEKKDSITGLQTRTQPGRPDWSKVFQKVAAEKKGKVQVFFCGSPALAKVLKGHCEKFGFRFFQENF

Chain of Streptavidin (Streptomyces avidinii) (P22629 whole entry, looked up): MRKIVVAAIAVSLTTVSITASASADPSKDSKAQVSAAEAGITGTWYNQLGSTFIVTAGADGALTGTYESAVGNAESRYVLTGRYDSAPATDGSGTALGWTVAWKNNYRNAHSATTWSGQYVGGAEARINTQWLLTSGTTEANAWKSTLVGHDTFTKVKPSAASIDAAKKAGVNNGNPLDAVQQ

For the molecule `COC(=O)c1ccc(OC)c(/C=C\CC(CCc2ccccc2)OC(C)=O)c1` (stereo not given), the composite z-score in assay [1] is -0.526; in assay [6], 0.245; in [7], -0.182; with Torsin-1A (Homo sapiens) [8], -0.813; in the assay with Torsin-1A (Homo sapiens) [9], -0.152; in [10], 0.482. Moreover, in [12], the composite z-score is -0.456. Besides, the z-score in assay [2] was -0.785 (inactive); in assay [3] it was 0.245 (inactive); in [4], 1.04 (inactive); in assay [5], -0.0403 (inactive); in [11] it was -0.601 (inactive); in [13] it was 8.9 (active). Besides, the z-score in assay [14] was 0.865 (inactive); in [15], -0.297 (inactive); in assay [16], 0.0093 (inactive); in [17] it was -0.0781; in [18], -0.135 (inactive); in assay [19] it was 0.424 (inactive). For the same molecule, the z-score in [20] is -0.983.
As for `CN(C)CCCN1C(=O)[C@@]2(Cc3ccccc31)c1ccccc1C(=O)N(Cc1ccccc1)[C@H]2c1ccc(CO)cc1`, the composite z-score is -0.173 in assay [1]; -0.394 in assay [6]; -0.128 in assay [7]; -0.158 with Torsin-1A (Homo sapiens) [8]; -0.105 with Torsin-1A (Homo sapiens) [9]; 0.463 in assay [10]. In addition, in [12], the composite z-score is -0.193. Further, the z-score is -5.06 (inactive) in assay [2]; -1.74 (inactive) in assay [3]; -0.491 (inactive) in assay [4]; -0.665 (inactive) in [5]; 0.0234 (inactive) in [11]; -0.0561 (inactive) in assay [13]. In addition, the z-score in assay [14] was -0.952 (inactive); in assay [15], 0.182 (inactive); in assay [16], -1.33 (inactive); in assay [17], 2.05; in [18], -2.34 (inactive); in [19] it was -2.82 (inactive). Also, the z-score in assay [20] is -2.96.
In the case of `COCCCNC(=O)[C@@]1(Cc2ccccc2I)c2ccccc2C(=O)N(Cc2ccccc2Cl)[C@H]1c1ccc(CO)cc1`, the composite z-score was -0.193 in assay [1]; 1.46 in assay [6]; -0.0538 in assay [7]; -0.0444 in the assay with Torsin-1A (Homo sapiens) [8]; -0.078 with Torsin-1A (Homo sapiens) [9]; 0.191 in assay [10]. Further, in [12], the composite z-score was -0.0346. Also, the z-score is -4.15 (inactive) in assay [2]; -1.72 (inactive) in assay [3]; -0.529 (inactive) in [4]; -0.656 (inactive) in [5]; 0.437 (inactive) in assay [11]; 5.51 (inactive) in assay [13]. Also, the z-score was 0.303 (inactive) in assay [14]; 0.65 (inactive) in assay [15]; 0.13 (inactive) in assay [16]; 0.984 in [17]; 0.374 (inactive) in assay [18]; -0.881 (inactive) in assay [19]. Also, the z-score in [20] was -2.14.
As for `O=C(CS)NCCCCCNC(=O)[C@@H]1C[C@@H]2C(=O)N3CCC[C@H]3C(=O)N2[C@@H]1c1ccc(O)cc1`, the composite z-score in assay [1] is 0.257; in assay [6] it was -0.23; in [7], -0.0313; with Torsin-1A (Homo sapiens) [8], 0.99; in the assay with Torsin-1A (Homo sapiens) [9], 1.24; in assay [10] it was 0.837. Further, in assay [12], the composite z-score was 0.109. Further, the z-score was -0.237 (inactive) in assay [2]; -0.78 (inactive) in assay [3]; -0.13 (inactive) in assay [4]; -0.862 (inactive) in assay [5]; -0.391 (inactive) in assay [11]; 2.25 (inactive) in assay [13]. Also, the z-score in assay [14] was 0.508 (inactive); in assay [15] it was -2.66 (inactive); in assay [16], 0.251 (inactive); in assay [17], -0.244; in assay [18], 0.927 (inactive); in [19], 0.313 (inactive). For the same molecule, the z-score in [20] was -0.651.
In the case of `C=CCN1C(=O)[C@@]2(O[C@@H](CCn3cc([C@H](O)c4ccccc4)nn3)[C@H]([Si](C)(C)c3ccc(OC)cc3)[C@H]2C)c2cc(NC(=O)c3ccc(OC)cc3)ccc21`, the composite z-score in [1] is 0.192; in assay [6], 0.429; in assay [7], -0.128; in the assay with Torsin-1A (Homo sapiens) [8], -0.0041; with Torsin-1A (Homo sapiens) [9], -0.0819; in assay [10] it was 1.32. In assay [12], this molecule yielded a composite z-score of -0.0016. Further, the z-score in assay [2] is -3.14 (inactive); in assay [3] it was -0.527 (inactive); in [4], 3.97 (inactive); in [5] it was 0.35 (inactive); in [11], 0.55 (inactive); in assay [13], 6.81 (inactive). The z-score is 1.77 (inactive) in assay [14]; 1.39 (inactive) in assay [15]; 1.38 (inactive) in assay [16]; 0.689 in assay [17]; 0.106 (inactive) in [18]; 0.863 (inactive) in [19]. The z-score in assay [20] worked out at 0.583.
As to `O=c1c2ccc(Br)cc2nc(-c2ccccc2)n1Cc1cccc(O)c1`, the composite z-score in [1] worked out at 0.153; in assay [6], 0.669; in [7], 0.229; with Torsin-1A (Homo sapiens) [8] it was 1.45; with Torsin-1A (Homo sapiens) [9] it was 1.88; in assay [10], 0.332. The composite z-score in assay [12] was found to be 0.748. In addition, the z-score in assay [2] was -0.913 (inactive); in assay [3], 0.32 (inactive); in [4], 0.272 (inactive); in assay [5] it was -1.17 (inactive); in assay [11], 0.421 (inactive); in assay [13], 15.7 (active). Moreover, the z-score in [14] is 3.45 (inactive); in assay [15], 0.386 (inactive); in assay [16] it was 1.73 (inactive); in assay [17], -0.404; in [18], -1.84 (inactive); in assay [19] it was -1.05 (inactive). Further, the z-score in [20] was -1.99.
On to `COCCOC(=O)N1C(=O)[C@@]2(c3cc(C#Cc4ccc(OC)cc4)ccc31)[C@H](C(=O)N1CCc3cc(OC)c(OC)cc3C1)[C@H]1C(=O)O[C@H](c3ccccc3)[C@H](c3ccccc3)N1[C@@H]2c1ccc(O)cc1`, for which the composite z-score turned out to be 0.783 in assay [1]; 0.802 in assay [6]; 1.06 in [7]; 0.58 with Torsin-1A (Homo sapiens) [8]; 0.984 with Torsin-1A (Homo sapiens) [9]; 0.813 in [10]. Also, in assay [12], the composite z-score came to 1.05. Further, the z-score in assay [2] is -0.637 (inactive); in [3], 0.693 (inactive); in assay [4], -0.0688 (inactive); in assay [5], 0.236 (inactive); in assay [11] it was 0.515 (inactive); in assay [13], 1.74 (inactive). The z-score in assay [14] is 0.402 (inactive); in [15], 0.295 (inactive); in assay [16] it was 0.285 (inactive); in [17], 0.269; in assay [18], 0.987 (inactive); in assay [19] it was -1.37 (inactive). The z-score in assay [20] was found to be 0.321.
For `N#Cc1ccc(NN2C(C(O)c3ccco3)C=CC3C(=O)N(c4ccccc4)C(=O)C32)cc1` (stereo not given), the composite z-score in assay [1] was 0.0896; in assay [6], 0.252; in assay [7] it was 0.0183; with Torsin-1A (Homo sapiens) [8] it was 0.135; in the assay with Torsin-1A (Homo sapiens) [9] it was -0.236; in assay [10] it was -0.0404. For the same molecule, the composite z-score in assay [12] came out at 0.135. The z-score in [2] is 1.34 (inactive); in [3], -0.768 (inactive); in [4] it was -0.136 (inactive); in assay [5], 0.2 (inactive); in assay [11] it was -4.51 (inactive); in assay [13], 7.71 (inactive). Also, the z-score is 1.67 (inactive) in [14]; 1.12 (inactive) in assay [15]; 0.826 (inactive) in assay [16]; -0.555 in [17]; -0.911 (inactive) in assay [18]; -4.51 (inactive) in assay [19]. In addition, the z-score in assay [20] is -2.69.
